# Screens: PubChem BioAssay, National Center for Advancing Translational Sciences (NCATS)
# Pol iota inh = DNA polymerase iota (human) inhibition; 390,000 compounds, 1% hits; Q9UNA4; Pol iota fluorescent replication assay, 10 min; Potency, µM (highest dose often 115 µM), without a hit: top-dose activity, negative = inhibition, actives largely listed as inhibitors; further: potency means the concentration at half of the fitted maximal effect
# Target sequence (Q9UNA4 whole entry, looked up): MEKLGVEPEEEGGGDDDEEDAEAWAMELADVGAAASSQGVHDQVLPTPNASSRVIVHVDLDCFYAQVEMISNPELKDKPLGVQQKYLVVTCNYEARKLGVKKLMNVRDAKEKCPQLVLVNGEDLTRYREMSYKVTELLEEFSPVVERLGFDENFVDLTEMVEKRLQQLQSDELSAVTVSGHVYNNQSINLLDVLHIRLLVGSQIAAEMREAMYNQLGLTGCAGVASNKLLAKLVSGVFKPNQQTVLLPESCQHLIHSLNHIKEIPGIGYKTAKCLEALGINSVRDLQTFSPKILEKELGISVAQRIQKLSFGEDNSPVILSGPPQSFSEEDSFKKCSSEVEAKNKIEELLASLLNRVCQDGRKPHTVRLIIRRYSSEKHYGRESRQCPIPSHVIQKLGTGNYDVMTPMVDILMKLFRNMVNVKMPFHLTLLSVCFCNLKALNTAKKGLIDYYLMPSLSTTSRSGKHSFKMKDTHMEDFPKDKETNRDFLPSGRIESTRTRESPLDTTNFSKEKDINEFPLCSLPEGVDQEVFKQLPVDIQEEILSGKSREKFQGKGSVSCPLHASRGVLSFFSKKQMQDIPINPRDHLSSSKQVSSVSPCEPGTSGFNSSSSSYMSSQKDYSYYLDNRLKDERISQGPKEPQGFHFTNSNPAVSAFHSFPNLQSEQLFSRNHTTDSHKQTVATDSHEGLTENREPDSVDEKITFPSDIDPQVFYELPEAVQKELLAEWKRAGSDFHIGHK
#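 Pol iota at 10 nM preincubated 15 min with compounds at room temperature; reaction started with fluorescent substrate, 50 nM final. Fluorescence read kinetically at 0 and 10 min; buffer-only wells as negative control.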
# WRN inhibitor = blocks human WRN helicase; AID 651768; WRN helicase unwinding, fluorescent forked duplex, kinetic; 360,000 compounds, 0.46% hits; Q14191; Potency, µM (doses to about 114 µM), without a hit: at the highest dose activity change, negative = inhibition, most hits filed as inhibitors; further: potency means the concentration at half of the fitted maximal effect; on the % scale 0 is the no-effect control and ±100 the full control effect; nearly all actives have a fitted effect of over 55% in size
#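 Fluorescence dequenching readout, ex 525 nm/em 598 nm, kinetic mode: forked duplex DNA (100 nM final) with adjacent fluorophore and quencher unwound by WRN (20 nM final) with 2 mM ATP. Compound preincubation 15 min, room temperature.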
# Pol eta inh = inhibitors of human DNA polymerase eta; Q9Y253; recombinant Pol eta, fluorescent DNA replication assay; Potency, µM (doses to about 114 µM), for the others: at the highest dose activity change, negative = inhibition, actives largely listed as inhibitors; 390,000 compounds, 1.2% hits; further: potency means the concentration at half of the fitted maximal effect; on the % scale 0 is the no-effect control and ±100 the full control effect
#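 Pol eta (10 nM) was preincubated with compounds for 15 min at room temperature, after which fluorescent replication substrate (50 nM final) was added to start the reaction. Fluorescence was read kinetically at 0 and 10 min.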
# Pol kappa inh = DNA polymerase kappa (human) inhibition; Q9UBT6; purified Pol kappa, fluorescent DNA synthesis assay, 10 min; Potency, µM (top dose mostly 107 µM), without a hit: at the highest dose activity, negative = inhibition, actives largely listed as inhibitors; 400,000 compounds, 0.53% hits; AID 588579; further: potency means the concentration at half of the fitted maximal effect; on the % scale 0 is the no-effect control and ±100 the full control effect
#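 Pol kappa 10 nM + cpd, 15 min RT; start w/ substrate 50 nM final; fluorescence kinetic read, 0 and 10 min. Neg ctrl: buffer, no enzyme.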
# PI5P4Ka inh = PI5P4K alpha (human) kinase inhibition; P48426; PI5P4Kalpha enzyme, ADP-Glo luminescence, 60 min; stronger effect = lower value; max response, %; 330,000 compounds, 1.2% hits; active means max response of -50% or lower; inconclusive means between -30% and -50%; inactive means -30% or higher; further: value at the top dose of about 77 µM; on the % scale 0 is the no-effect control and ±100 the full control effect
#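 ADP-Glo luminescence end-point read after a 60 min room-temperature kinase reaction of PI5P4Kalpha plus substrate, initiated with ATP at 5 microM final. Buffer: 0.038 M HEPES pH 7.4, EGTA, 0.1% CHAPS, 5% DMSO.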
# POLB inh = blocks human DNA polymerase beta activity. Pol beta primer extension/strand displacement, fluorescence kinetic. Potency, µM (titrated, usually from 114 µM), inactives show at the top dose activity change, negative = inhibition, usual class: inhibitors. P06746. 340,000 compounds, 1.3% hits; further: potency means the concentration at half of the fitted maximal effect; on the % scale 0 is the no-effect control and ±100 the full control effect
#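 Reaction started by 50 nM substrate onto compound-treated Pol beta (10 nM, 15 min preincubation, room temperature); plates read at 0 min and 10 min. Normalized concentration-effect data fitted by four-parameter Hill equation.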
# ADP-Glo interf = counter-screen for PI5P4K inhibitors: ADP-Glo detection interference, no enzyme. ADP-Glo detection counter-screen, luciferase luminescence, no enzyme. Potency, µM (series often up to 76.9 µM), inactives show at the highest dose activity change, negative = inhibition, usual class: inhibitors. 1,100 tested, under 10 active. AID 743285. shares compounds with PI5P4Ka inh
# * hit, by the source's call; u = inconclusive; x = not tested or not shown; [ ] = dose if it differs, or a comment. Hits are enriched below; roughly 2.8% of the tested compounds scored in any of these assays. Unless noted, the call rests on the fitted dose curve; in most records, active means well fitted curve in the direction sought with a large enough effect; inconclusive means small, poorly fitted or top-dose-only effect, or another doubt; inactive means no such curve, though single readings can be large; an effect the other way counts as inactive or inconclusive.
SMILES,Pol iota inh,WRN inhibitor,Pol eta inh,Pol kappa inh,PI5P4Ka inh,POLB inh,ADP-Glo interf
O=C(c1ccco1)N1CCN(C(=O)c2ccc(-c3ccc([N+](=O)[O-])cc3)o2)CC1,17.8µM*,u,22.4µM*,28.2µM*,-74.3*,x,2.6%
CCOC(=O)[C@H]1[C@H]2COc3ccccc3[C@@H]2N2C(=O)[C@@H](CO)NC(=O)[C@@]12C,0.9%,1.5%,-1.8%,-14.9%,-3.4,x,x
O=S(=O)(Nc1ccc(Cl)cc1)c1ccc(N2CCOCC2)c(NC(=S)NCCN2CCOCC2)c1,u,u,-10.6%,-0.9%,-82.7*,31.3%,-8.1%
COc1cc(OC)cc(-c2nnc(NC(=O)CCS(=O)(=O)c3ccc(C)cc3)o2)c1,u,-4.2%,-21.8%,-22.7%,-50.4*,x,1.9%
COc1ccc(OC)c(NC(=O)c2nc(S(=O)(=O)Cc3ccccc3F)ncc2Cl)c1,-20.2%,x,x,-5.1%,x,x,x
CCOC(=O)C1=C(C)N=c2s/c(=C\c3ccc(OCC(=O)O)cc3)c(=O)n2C1c1ccc(OC(C)C)cc1 (stereo not drawn),u,-21.8%,u,-18.3%,-6.6,-14.7%,x
O=C(CSc1ncnc2c1nnn2Cc1ccccc1F)NCC1CCCO1 (stereo not drawn),26.0%,0.6%,-2.7%,-10.0%,-1.7,-27.5%,x
NC(=S)c1cc2ccc(O)cc2oc1=O,u,u,0.5%,-29.9%,-72.4*,17.7%,-7.0%
Cc1ccc(S(=O)(=O)N(CC(=O)Nc2ccccc2C(=O)O)c2ccccc2C)cc1,-5.8%,-4.0%,-1.0%,-14.7%,-50.6*,22.7%,0.0%
COc1ccccc1N1CCN(C(=O)c2ccc3noc(-c4ccccc4)c3c2)CC1,x,2.3%,-11.7%,x,u,x,x
O=C1CCC(C(=O)Nc2ccc([N+](=O)[O-])cc2)N1 (stereo not drawn),14.9%,u,u,-23.7%,-54.4*,x,-4.9%
CCCn1c(C)cc(-c2csc(N)n2)c1C,u,-31.3%,-7.8%,-9.4%,-58.3*,-4.6%,-8.3%
O=c1c2ccccc2nc2c3ccccc3c(NCc3cccnc3)nn12,-10.5%,-5.4%,1.2%,-12.1%,2.9,8.4%,x
O=C(C[n+]1ccccn1)c1ccccc1,58.6%,2.5%,3.7%,-1.6%,-16.8,-3.7%,x
CNC(=S)N(Cc1cccs1)Cc1cc2cc(OC)ccc2[nH]c1=O,11.1%,u,-3.6%,-3.4%,-50.8*,-11.9%,1.4%
CCc1cccc(NC(=O)CN2C(=O)CCc3cc(S(=O)(=O)N4CCOCC4)ccc32)c1,24.0%,x,-18.7%,-3.6%[60.1 µM],x,6.2%,x
COc1ccc(-c2nc3ccccc3n3c(-c4cccc(C)c4)c4c(=O)n(C)c(=O)n(C)c4c23)cc1,-17.3%,x,-4.2%,-17.5%,x,-20.3%,x
CCc1nn2c(=O)cc(COC(=O)c3ccc(NC(=O)CCc4ccccc4)cc3)nc2s1,6.6%,x,-7.5%,-8.2%[60.1 µM],x,-17.9%,x
CC(C)(C)n1ncc2c(=O)n(Cc3ccc(SC(=O)O)cc3Cl)cnc21,-4.5%,x,x,-10.0%,x,x,x
c1ccc2c(CCNc3ncnc4nc[nH]c34)c[nH]c2c1,-8.2%,-3.7%,-24.0%,-4.2%,x,-11.3%,-1.9%
CCn1c(CCc2nc3ccccc3[nH]2)n[nH]c1=S,29.4%,-3.1%,-2.1%,-0.9%,4.7,8.1%,x
Cc1ccccc1N1CC(C(=O)Nc2nnc(SCC(=O)Nc3nccs3)s2)CC1=O (stereo not drawn),u,-28.9%,u,-25.7%,u,50.1µM*,-9.1%
C[C@H]1CN=C(Nc2ccccc2)N1CCC1CCCC1,16.3%,-0.7%,-12.1%,2.7%,-5.9,13.5%,x
O=C1CN=C(Nc2ccccc2)N1Cc1cccs1,u,7.1%,-16.0%,-2.0%,-1.6,18.9%,x
CCC(C)(C)c1nnc(NC(=O)C2CC(=O)N(CCc3ccc(F)cc3)C2)s1 (stereo not drawn),69.8%,-5.7%,-11.1%,-2.5%,-5.2,-2.9%,x
SMILES,Pol iota inh,WRN inhibitor,Pol eta inh,Pol kappa inh,PI5P4Ka inh,POLB inh,ADP-Glo interf
Cc1oc(-c2ccccc2Cl)nc1CSCC(=O)NC1CCCC1,0.6%,1.8%,0.1%,-1.6%,-2.4,6.0%,x
Cc1cccc(N=c2oc3cc(O)ccc3cc2C(N)=O)c1,-4.4%,-9.8%,-10.2%,-5.4%,-54.7*,10.4%,5.4%
O=C(CN1CCCCC1)Nc1nnc(-c2ccc([N+](=O)[O-])cc2)s1,-22.7%,-14.5%[57.1 µM],17.8µM*,-12.0%,-70.5*,7.7%,1.4%
CC(C)OCCCN1C(=O)c2[nH]nc(-c3ccccc3O)c2C1c1ccccc1F (stereo not drawn),-2.1%,x,-7.4%,-10.3%,x,-16.8%,x
NC(=O)c1c(NC(=O)c2cc3ccccc3o2)sc2c1CCC2,u,-13.0%[57.1 µM],u,-32.5%,-55.9*,50.1µM*,-13.6%
CCOc1ccc(N=C(/C(C(=O)C(=O)N2CCOCC2)=C(/O)c2ccccc2)c2ccccc2)cc1,28.8%,4.5%,-18.0%,-11.8%,-8.9,2.1%,x
O=c1c(C=NCc2ccccc2)c(NCc2ccccc2)nc2ccccn12,-16.6%,-13.1%,-5.2%,-12.8%,4.8,31.7%,x
CCN(c1ccccc1)S(=O)(=O)c1ccc(Cl)c(C(=O)N(CC2CCCO2)C2CCS(=O)(=O)C2)c1 (stereo not drawn),55.1%,9.4%,1.2%,-6.7%,16.0,5.9%,x
CCc1ccc(S(=O)(=O)/N=C2\C=CC(=O)c3ccccc32)cc1,x,x,x,x,x,16.6%,x
CN1CCN(C(c2ccccc2)c2ccc(Cl)cc2)CC1 (stereo not drawn),3.6%,-1.5%,-5.4%,-15.5%,-51.9*,x,1.2%
NC(=O)c1ccc(NC(=O)c2ccc(COc3ccc(F)cc3)o2)cc1,0.6%,-1.2%,-17.0%,1.5%,-0.2,x,x
O=C(O)c1ccc(NC(=O)c2cc3c([nH]c2=O)CCCC3=O)cc1,-29.9%,x,x,-14.7%,x,x,x
Cc1ccc(CC(=O)Nc2ccc(F)c([N+](=O)[O-])c2)cc1C,12.0%,-5.1%,-23.6%,-4.0%,1.8,-19.9%,x
O=C(c1ccc(-c2ccc([N+](=O)[O-])cc2)o1)N1CCN(S(=O)(=O)c2cccs2)CC1,u,-16.7%,u,-7.8%,-51.3*,x,-9.1%
N#Cc1cc(-c2ccccc2)nn1-c1ccccc1,u,-6.5%,-12.3%,-10.6%,-80.5*,-2.6%,-10.6%
CN(C(=O)c1ccc(Br)o1)C1CCS(=O)(=O)C1 (stereo not drawn),9.3%,-4.3%,-4.9%,4.7%,u,10.5%,4.4%
